# Measured values as given in PubChem BioAssay AID1345083 (National Center for Advancing Translational Sciences (NCATS), 2018).
# Out of some 94,000 compounds screened, about 6,200 (6.6%) were called active. Inconclusive results (about 31%) are left out. This excerpt belongs to a sample that is enriched for actives. Values without a mark were called inactive. The call rests on the fitted dose curve; in most records, active means well fitted inhibition curve with a large enough effect; inconclusive means small, poorly fitted or top-dose-only effect; inactive means flat fitted curve, though single readings scatter.
# Test: Cytotoxic Profiling in HEK 293 Cell Line of Diverse Libraries Using Quantitative High-Throughput Screening; further: nearly all actives have a fitted effect of over 60% in size
# Conditions: HEK 293 viability, ATP luminescence (CellTiter-Glo), 48-72 h; series mostly up to 115 µM; activity change, negative = cytotoxicity: at the top concentration
# In short: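 HEK 293 seeded at 250 cells/well receive compound via pintool. After 48 or 72 hr at 37 degree Celsius, 5% CO2 and 95% humidity, CellTiter-Glo is dispensed and luminescence read following 10 min at room temperature.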
# On the % scale 0 is the no-effect control and ±100 the full control effect; potency means the concentration at half of the fitted maximal effect.
Structure (SMILES),"activity change, negative = cytotoxicity",Potency,outcome
CC(=O)N1CCOc2ccc(CCC(=O)NCc3nc4ccccc4n3C)cc2C1,-7.53%,,
Cc1ccc(C(=O)N2CCC(c3nn(-c4ccccn4)c(=O)[nH]3)CC2)cc1,-27.8%,,
CCc1nc(-c2c3n(c(=O)n(CC(=O)NC4CCCCC4)c2=O)CCCC3)no1,4.44%,,
CCOC(=O)c1cn(C2CN(S(=O)(=O)c3cccc(F)c3)C2)nn1,-18.3%,,
CCC(C)NC(=O)Cc1csc2nc(C)c(-c3cc(C)n(-c4ccc(C(C)C)cc4)n3)c(=O)n12 (stereo not drawn),-13.3%,,
CCCCN1C(=O)C(CC(=O)N2CCCCC2)Sc2ncccc21 (stereo not drawn),-19.9%,,
CS(=O)(=O)c1ccc(CN2CCC[C@H]2c2nc(-c3ccc(N4CCC(C(N)=O)CC4)nc3)no2)cc1,-12.9%,,
COc1ccccc1CN1C(=O)COC[C@@H]1[C@H](O)c1ccc(NC(=O)c2ccc(C#N)cc2)cc1,,39.8 µM (active),
C=CCNC(=O)N[C@H]1CO[C@H]2[C@@H]1OC[C@H]2OC(=O)Nc1cccc(C(C)=O)c1,-23.8% [at 172 µM],,
O=C(Cc1cccc(Cl)c1)N1CCC2(CN[S+](=O)([O-])c3cccnc3O2)C1 (stereo not drawn),4.07%,,
COc1ccc(C(=O)N2CCCC(Cc3nc(C4CCOCC4)no3)C2)cc1 (stereo not drawn),-0.205%,,
CC(C)(CC(=O)O)CC(=O)N[C@H]1CO[C@H]2[C@@H]1OC[C@@H]2n1nnnc1-c1ccccc1,-5.18% [at 172 µM],,
O=C1CC(c2ccccc2)N(C(=O)CNC(=O)c2cnccn2)CCCCCCN1 (stereo not drawn),-3.36%,,
C=CCn1cc2c3c(cccc31)[C@H](CC(C)C)N[C@H](C(=O)NCC1CC1)C2,,79.4 µM (active),
COc1ccc(OCc2nc(C)c(CCO)c(=O)n2CC(=O)NCc2ccc(F)cc2)cc1,4.49%,,
COc1cccc(C(=O)N2CCC(Cc3nc(-c4cnccn4)no3)CC2)c1,-10.7%,,
CN1CCCN(C(=O)c2ccccc2)c2ccccc21,-19.7%,,
Cc1noc(C)c1S(=O)(=O)N[C@@H]1C[C@H](Cn2cc(C3CC3)nn2)[C@@H](O)[C@H]1O,-1.11% [at 172 µM],,
Cc1noc(C)c1C(=O)N[C@@H]1CN(c2ccncn2)C[C@H]1CN(C)C,-7.32%,,
COC(=O)CNC(=O)C1CCN(Cc2ccccc2-c2ccccc2F)CC1,0.145%,,
C#CCNC(=O)CC[C@H]1CNC(=O)[C@@H]2[C@@H](CCN2Cc2ccc(N(C)C)cc2)N1C,-24.8% [at 172 µM],,
O=C(Nc1ccc(Cl)cc1)N[C@H]1CO[C@H]2[C@@H]1OC[C@H]2O,,,inactive [at 172 µM]
CCC(=O)N1CCC(CC(=O)N2CCOCC2)C1 (stereo not drawn),7.81%,,
Cc1ccc(-c2cccc(CN3CCCC3C(=O)NCC(F)(F)F)c2)cc1Cl (stereo not drawn),,31.6 µM (active),
Cc1cccc(C(=O)N2C[C@@H](F)C[C@H]2C(=O)N2CCCCC2)c1,1.93%,,
COc1ccc(F)cc1-c1ccc(CN2CCC(N[S+](=O)([O-])c3ccccc3)C2)cc1 (stereo not drawn),,44.7 µM (active),

Structure (SMILES),"activity change, negative = cytotoxicity",Potency,outcome
Cc1ccc(OCCC2CCN(C(=O)CCN3C(=O)NC(C)(C)C3=O)C2)cc1 (stereo not drawn),-19.8%,,
O=C(c1ccc2cc[nH]c2c1)N1CCCN(c2cc(-c3ccc(Cl)cc3)[nH]n2)CC1,,39.8 µM (active),
O=C1c2cnc(-c3ccc(O)c(F)c3)nc2OCCN1Cc1ccccc1,-28.2% [at 172 µM],,
COc1ccc(-c2cccc(C(=O)N3CCN(C(=O)c4ccc(F)cc4)CC3)c2)nn1,-5.12%,,
O=C(NC1CCCCC1)C1CN(C(=O)c2ccccc2F)CC12CCOCC2 (stereo not drawn),0.348%,,
COc1ccc(-c2noc(CC3CCN(C(=O)CC4CCCCC4)CC3)n2)cc1,,44.7 µM (active),
COc1ccc(CN2CCN(c3nc4ccccc4o3)CC2CCO)cc1C (stereo not drawn),,35.5 µM (active),
O=C([C@@H]1C[C@H](F)CN1S(=O)(=O)c1ccc(Cl)cc1)N1CCCCC1,2.25%,,
CCN(Cc1cnn(CC)c1)C(=O)C1CCCCC(=O)N1Cc1cccc(OC)c1 (stereo not drawn),-4.72%,,
CCCN(CC1CCOC1)S(=O)(=O)c1ccc(C(F)(F)F)cc1 (stereo not drawn),-23.3%,,
COc1ccc(-c2cc(N3CCCC(NC(=O)c4cc(F)ccc4Cl)C3)n[nH]2)cc1 (stereo not drawn),,28.2 µM (active),
Cc1cc(S(=O)(=O)N2CCCN(C)c3ccccc32)ccc1F,,79.4 µM (active),
O=C(C1NCCc2[nH]cnc21)N1CCc2nnc(-c3ccccc3)n2CC1 (stereo not drawn),,,inactive
COCC1CN(C(C)=O)CC12CCN(Cc1cccc(C#N)c1)CC2 (stereo not drawn),0.069%,,
CCOC(=O)[C@H]1[C@@H](O)C(=O)N(Cc2ccccc2)C12CCN([S+](C)(=O)[O-])CC2,-4.69%,,
CNC(=O)c1cc[nH]c1C1CCCN(C(=O)c2noc(C)c2Cn2cccn2)C1 (stereo not drawn),,,inactive
CC(C)C1=NOC2(CCN(C3CCCCC3)CC2)C1,,,inactive
O=C(NC1CCNC1)C1CCN(c2nc(-c3ccccc3)nc3c2CCC3)CC1 (stereo not drawn),,35.5 µM (active),
O=C1CCCCCN1C1CCN(Cc2ccc(C(F)(F)F)cc2)CC1,,31.6 µM (active),
Cc1cccc(OCC(=O)N2CCC[C@H]2c2nc(-c3ccccc3)no2)c1,-18.9%,,
CCOC(=O)C1(Cc2ccccc2F)CCCN(C(=O)CN2CCOC2=O)C1 (stereo not drawn),-14.2%,,
CCOC(=O)N1CCC(N2CCN(Cc3ccccc3F)C(CCO)C2)CC1 (stereo not drawn),-1.09%,,
CC(C)CNC(=O)c1nc2sccn2c1-c1ccncc1,,,inactive [at 172 µM]
Cc1ccc(CN2CCOC[C@H]2c2ncc(-c3cccc(F)c3)[nH]2)cc1,,70.8 µM (active),
Cn1cccc1C(=O)N1CC[C@@H]2NC(=O)[C@H]3C[C@H](NC(=O)C4CC4)CN3C(=O)[C@H]21,,,inactive [at 172 µM]
COc1ccc(CCC(=O)N2CCCC(c3nc(-c4cccnc4)no3)CCNC(=O)CC2)cc1 (stereo not drawn),-15.1%,,

Structure (SMILES),"activity change, negative = cytotoxicity",Potency,outcome
COc1ccc(OC)c(S(=O)(=O)N2CCC(CC(=O)NCc3ccccc3)C2)c1 (stereo not drawn),-14.4%,,
COC1C(=O)N(c2cccc(F)c2)C12CCN(C(=O)C1(c3ccccc3)CC1)CC2 (stereo not drawn),,44.7 µM (active),
COCC1(CNS(=O)(=O)c2ccc(F)cc2)C[C@@H](O)[C@@H](O)C1 (stereo partly drawn),-6.02% [at 172 µM],,
CC(=O)N1CCCN(C(=O)c2cnc3c(c2)N(C(=O)Cc2ccc(C(C)C)cc2)CCC3)CC1,-27.9%,,
CCCNC(=O)NC1CCN(C(=O)N2CC3CC(C2)[C@H]2CCCC(=O)N2C3)CC1 (stereo partly drawn),1.71%,,
CC(C)(C)c1ccnc(N[C@H]2CO[C@H]3[C@@H]2OC[C@@H]3NC(=O)CC2(CC(=O)O)CCCC2)n1,,,inactive
NCC(=O)N1Cc2ccccc2CC2(CCCCN2CC2CCOCC2)C1 (stereo not drawn),-4.35%,,
COCCc1noc(Cc2c(C)nn(-c3ccccc3)c2C)n1,-1.66%,,
COc1ccc(-c2noc(-c3cccn3CC(=O)Nc3ccccc3)n2)cc1F,-1.07%,,
O=C1NCCC[C@@H]1NC(=O)[C@H]1CN(C(=O)CS(=O)(=O)c2ccccc2)CCN1C(=O)C1CCCCC1,-0.313%,,
O=C(O)c1ccc2c(c1)CC(=O)N2Cc1cccc(F)c1,4.64%,,
CC(=O)Nc1cccc(-c2nnc3n2CCCC3)c1,24.3%,,
COc1ccc(NC(=O)O[C@@H]2CO[C@H]3[C@@H]2OC[C@@H]3NC(=O)NC2CCCCC2)cc1,-27.6% [at 172 µM],,
CCOC(=O)C1=CN(CC(=O)Nc2ccccc2F)S(=O)(=O)N=C1C,9.12%,,
O=C(NCc1cccc(Cl)c1)c1ccc2nnc(Cc3ccc(Cl)cc3)n2c1,,44.7 µM (active),
O=C(CC1CCCC1)N1CCOc2ccc(CN3CCCCC3)cc2C1,-22.3%,,
COc1ccc(C(=O)N2CCC(n3cc(-c4nc(C)no4)nn3)CC2)c(OC)c1,-3.26%,,
CCOc1ncccc1C(=O)N1CCN(Cc2ccccc2)CC(O)C1 (stereo not drawn),,,inactive
O=C(NCc1ccc(F)c(F)c1)C1CCCN(Cc2cccc(-c3cccs3)c2)C1 (stereo not drawn),,5.62 µM (active),
CN(C)c1ccc(CNCC2(COc3ccc(S(C)(=O)=O)cc3)C[C@@H](O)[C@@H](O)C2)cc1 (stereo partly drawn),-21%,,
CCC(c1ccccn1)N(C)C(=O)c1cc(COc2ccccc2)[nH]n1 (stereo not drawn),-18.1%,,
O=C(Cc1cccc(F)c1)Nc1cnc(-c2cccnc2)nc1,-0.423%,,
O=C(c1ccccc1F)N1CCCC2(CN[S+](=O)([O-])c3cccnc3N2)C1 (stereo not drawn),-1.19%,,
CC(=O)N1Cc2ccccc2CC2(CCN(Cc3cccnc3)CC2)C1,-5.64%,,
Cc1ccc(CC(=O)N2CCC(Cc3nc(-c4cnccn4)no3)CC2)cc1,-11%,,
COCCOC1CN(C2CCN(C(=O)C3CCOCC3)CC2)C12CCCCC2 (stereo not drawn),0.932%,,

Structure (SMILES),"activity change, negative = cytotoxicity",Potency,outcome
Cc1noc(C)c1-c1cc(-c2cncnc2)cn2cncc12,-2.72% [at 230 µM],,
O=C(CCn1cccn1)N[C@@H]1CN(Cc2ccccc2)C[C@H]1CO,-10.6%,,
Cc1ccc(C2Cn3cnc(C(=O)N4CCC(C(=O)NCc5cccc(Cl)c5)CC4)c3CO2)cc1 (stereo not drawn),,,inactive
O=C(NCCCc1ccccc1)C1CCCN1c1nccc(Nc2ccccc2F)n1 (stereo not drawn),,44.7 µM (active),
COCCNC(=O)c1ccc2nnc(-c3cccc(C(F)(F)F)c3)n2c1,0.3%,,
O=C(NC1CCN(Cc2ccc(F)c(F)c2)CC1)c1ccc2nccn2c1,,44.7 µM (active),
CC(=O)N1Cc2ccccc2CC2(CCCN(Cc3ccncc3)C2)C1 (stereo not drawn),-1.66%,,
Cc1noc(C)c1[S+](=O)([O-])N1CCC(C(=O)N2CCC(c3nc4ncccc4[nH]3)CC2)CC1,1.37%,,
CC(=O)NCc1nnc2n1C(C(=O)N1CCN(C)CC1)CC2 (stereo not drawn),,,inactive
COc1ccc(-c2cc(N3CCC(NC(=O)c4ccc(N(C)C)cc4)C3)n[nH]2)cc1 (stereo not drawn),,70.8 µM (active),
COc1ccccc1-n1c(=O)c(C(=O)N2CCN([S+](=O)([O-])c3cccs3)CC2)nc2cccnc21,0.116%,,
COCC(=O)N1CCC(C(=O)N2CCCC(c3nc4ncccc4[nH]3)C2)CC1 (stereo not drawn),-0.191%,,
COc1ccc(C2(C(=O)N3CCC4(CC3)NCCc3c4[nH]c4ccccc34)CC2)cc1,,35.5 µM (active),
CCn1cc(CN2CCOc3ccc(C(=O)NCc4ccccc4F)cc3C2)cn1,-22%,,
CCCOCCCNC(=O)c1c(C)noc1-c1ccccc1Cl,-16.3%,,
COc1ccccc1C(=O)N1CCCN(c2nnc3ccccn23)CC1,-2.9%,,
O=C(NCc1ccccc1F)C1(c2ccc(Cl)cc2)CCOCC1,-17.4% [at 172 µM],,
O=C1NC2(CCN(C(=O)c3ccccn3)C2)Oc2ccccc21 (stereo not drawn),-8.41% [at 172 µM],,
O=C(CCC1CCCC1)N1CCN2CCS(=O)(=O)N(C3CC3)C(=O)C2C1 (stereo not drawn),-7.58%,,
COc1ccccc1-c1cccc(C(=O)N2CCC[C@H]2C(=O)N(C)C)c1,-0.487%,,
CCC(=O)N1CCC(c2nc(C3CCOCC3)no2)C1 (stereo not drawn),8.65%,,
CC1CCN([C@@H]2[C@H](O)[C@H](CO)O[C@@H]2CNC(=O)Nc2ccccc2)CC1,-8.97% [at 172 µM],,
O=C(C1CCN(Cc2ccccc2-c2ccccc2F)CC1)N1CCC(c2ccccc2)CC1,,25.1 µM (active),
Fc1ccc(CN2CC(Oc3ccc(F)cc3F)C2)cc1,-5.88%,,
COc1ccc(C2(C(=O)NCc3cccc(C(F)(F)F)c3)CCOCC2)cc1,-18.9%,,
